The supplement of paper PMC3545927
Some of the results follow. The true hit rate is not given.

Target: furin, P09958
Assay: furin cleavage Z-score vs untreated control; higher = more cleavage, active = 3.5 or more, inactive = 1 or less, 8 variable residues between constant flanks
Summary of the method: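 The cleavage Z-score was derived for purified furin acting on 8-mer peptides held on magnetic beads and fused to a cDNA oligonucleotide. Digests lasted 7.5, 15 or 30 min at 1:10 enzyme:substrate in 50 mM HEPES pH 7.5 with CaCl2 and NaCl. Sequencing counts of released DNA, log-transformed against furin-free reactions, were lowess-adjusted and scaled by median absolute deviation.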

furin, P09958, sequence (P09958 whole entry): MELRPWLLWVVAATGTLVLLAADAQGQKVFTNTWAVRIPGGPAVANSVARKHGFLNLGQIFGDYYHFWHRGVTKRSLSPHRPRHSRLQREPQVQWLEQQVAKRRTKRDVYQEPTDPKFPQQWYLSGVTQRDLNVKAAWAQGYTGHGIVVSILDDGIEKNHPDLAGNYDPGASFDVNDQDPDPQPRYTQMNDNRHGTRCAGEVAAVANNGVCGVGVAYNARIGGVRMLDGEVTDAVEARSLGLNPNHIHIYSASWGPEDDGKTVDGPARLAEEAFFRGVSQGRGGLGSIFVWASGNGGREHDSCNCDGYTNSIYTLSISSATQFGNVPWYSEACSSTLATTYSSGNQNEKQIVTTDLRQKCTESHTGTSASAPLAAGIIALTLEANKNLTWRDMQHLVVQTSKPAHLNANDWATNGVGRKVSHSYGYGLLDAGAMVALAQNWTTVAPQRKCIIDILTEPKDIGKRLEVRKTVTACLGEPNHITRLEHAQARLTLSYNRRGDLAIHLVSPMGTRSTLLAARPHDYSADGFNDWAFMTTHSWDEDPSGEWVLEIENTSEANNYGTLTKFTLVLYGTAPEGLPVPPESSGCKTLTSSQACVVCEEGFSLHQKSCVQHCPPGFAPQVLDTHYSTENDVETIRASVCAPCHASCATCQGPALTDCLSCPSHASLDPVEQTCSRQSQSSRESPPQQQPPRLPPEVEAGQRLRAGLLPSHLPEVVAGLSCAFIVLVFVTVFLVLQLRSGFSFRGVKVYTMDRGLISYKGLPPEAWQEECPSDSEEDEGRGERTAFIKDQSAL

Row | Sequence | furin cleavage Z-score (7.5 min) | furin cleavage Z-score (15 min) | furin cleavage Z-score (30 min)
1 | CASWDQMWKCAGNASASA [HC962] | 1.5 | -0.918 (inactive) | -0.53 (inactive)
2 | CAAAEEQKLPAGNASASA [HC1378] | -1.36 (inactive) | -0.838 (inactive) | -1.05 (inactive)
3 | CAWMNRLIAFAGNASASA [HC1118] | 0.154 (inactive) | 0.647 (inactive) | 1.16
4 | CAHVPCHRPSAGNASASA [HC2315] | 1.79 | 0.404 (inactive) | 0.971 (inactive)
5 | CAMNECSQHLAGNASASA [HC1701] | -0.476 (inactive) | 0.465 (inactive) | 1.3
6 | CAEGVVCCSMAGNASASA [HC2136] | 0.615 (inactive) | 1.53 | -0.0256 (inactive)
7 | CAEVLYREFDAGNASASA [HC1010] | -0.000681 (inactive) | -0.163 (inactive) | -0.163 (inactive)
8 | CARGRRRRRTAGNASASA [FS-1399] | 6.1 (active) | 5.39 (active) | 6 (active)
9 | CARGRRKKKCAGNASASA [FS-1398] | 0.559 (inactive) | 2.05 | 2.1
10 | CAPVVPQSFQAGNASASA [HC769] | 0.521 (inactive) | -0.599 (inactive) | -1.31 (inactive)
11 | CARVKRVSHSAGNASASA [FS-2619] | -0.25 (inactive) | 0.383 (inactive) | 1.16
12 | CARVKRPQLMAGNASASA [FS-2532] | 1.35 | -0.179 (inactive) | -0.384 (inactive)
13 | CARVPRDWDPAGNASASA [FS-1940] | -0.333 (inactive) | -0.446 (inactive) | 1.11
14 | CARVKRRLLMAGNASASA [FS-2318] | 1.78 | 2.84 | 5.21 (active)
15 | CARVKRRADPAGNASASA [FS-2197] | 8.92 (active) | 9.27 (active) | 8.27 (active)
16 | CARQKRRAKPAGNASASA [FS-1864] | 5.33 (active) | 6.71 (active) | 6.66 (active)
17 | CARQKRREERAGNASASA [FS-1865] | -0.0741 (inactive) | 1.57 | 0.905 (inactive)
18 | CARQKRNKIPAGNASASA [FS-2290] | 0.00727 (inactive) | -0.821 (inactive) | 0.672 (inactive)
19 | CAEVPCHRQSAGNASASA [HC2402] | 0.566 (inactive) | 0.909 (inactive) | 1.17
20 | CARVKRYRQSAGNASASA [FS-2243] | 3.13 | 4.29 (active) | 5.21 (active)
21 | CAVMCCSMSYAGNASASA [HC2006] | 0.223 (inactive) | 0.521 (inactive) | 0.261 (inactive)
22 | CAVVCCPMSYAGNASASA [HC120] | -0.00854 (inactive) | 1.19 | 0.154 (inactive)

Row | Sequence | furin cleavage Z-score (7.5 min) | furin cleavage Z-score (15 min) | furin cleavage Z-score (30 min)
23 | CARVKRTHVPAGNASASA [FS-2242] | 4.22 (active) | 8.01 (active) | 3.97 (active)
24 | CARVKRFIQEAGNASASA [FS-2099] | 5.75 (active) | 5.53 (active) | 5.92 (active)
25 | CARVKRQKISAGNASASA [FS-1939] | 2.51 | 3.08 | 4.8 (active)
26 | CARVKRPIENAGNASASA [FS-2531] | -0.853 (inactive) | 0.717 (inactive) | -0.955 (inactive)
27 | CARSFRRIAGAGNASASA [FS-2804] | -0.414 (inactive) | -1.36 (inactive) | -1.34 (inactive)
28 | CARVKRRIENAGNASASA [FS-2533] | 4.86 (active) | 7.07 (active) | 8.34 (active)
29 | CASTMCSAHLAGNASASA [HC2506] | -0.111 (inactive) | 1.36 | 2.15
30 | CADSMEECSQAGNASASA [HC1817] | 1.19 | 1.94 | 0.888 (inactive)
31 | CAEYEVPCHRAGNASASA [HC2449] | -0.191 (inactive) | 0.0222 (inactive) | -0.958 (inactive)
32 | CANSSRSKKPAGNASASA [FS-947] | -0.794 (inactive) | -0.615 (inactive) | -1.7 (inactive)
33 | CARSIRDILAAGNASASA [FS-1840] | -1.31 (inactive) | 1.74 | 2.38
34 | CARVKRNILAAGNASASA [FS-1872] | 5.27 (active) | 8.45 (active) | 8.24 (active)
35 | CACVSRSKRDAGNASASA [FS-407] | 13 (active) | 10.3 (active) | 7.76 (active)
36 | CACVLRSKRDAGNASASA [FS-406] | 9.82 (active) | 8.74 (active) | 6.13 (active)
37 | CAHWSMSKRDAGNASASA [FS-335] | -1.15 (inactive) | 0.288 (inactive) | 0.917 (inactive)
38 | CASTPCSANLAGNASASA [HC2561] | 0.829 (inactive) | 0.852 (inactive) | 0.011 (inactive)
39 | CADVVTKLPLAGNASASA [HC1459] | 0.775 (inactive) | 0.418 (inactive) | 0.0796 (inactive)
40 | CAFTEAMTRYAGNASASA [HC1540] | 1.26 | -0.149 (inactive) | -0.331 (inactive)
41 | CAPLAVMGSSAGNASASA [HC1462] | 0.481 (inactive) | 1.18 | -0.14 (inactive)
42 | CARTSRRKRYAGNASASA [FS-958] | 11.4 (active) | 13.5 (active) | 9.45 (active)
43 | CAPKARRKRYAGNASASA [FS-619] | 11.3 (active) | 13.4 (active) | 11.2 (active)
44 | CARTSRRKRAAGNASASA [FS-1274] | 10.3 (active) | 9.52 (active) | 6.92 (active)
